Sfp inh – blocks B. subtilis Sfp PPTase activity; Q9F4F7; Biochemical Sfp PPTase activity, qHTS; Potency, µM, inactives show largest response in the series, negative = inhibition, usual class: inhibitors; hit rate 3.5% among 310,000;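 further: the enzyme is Sfp with the accession as filed and its product quenches rhodamine fluorescence; 0% = enzyme reaction without inhibitor and -100% = no enzyme wells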
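Fluorescence-quenching assay: 15 nM Sfp-PPTase preincubated 15 min at room temperature with compound, then 5 uM rhodamine-CoA and 12.5 uM BHQ-2-labelled YbbR peptide added. Fluorescence (ex 525/em 598 nm) read at start and after 30 min; difference gives rate.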
PLK1 PBD inh – inhibitors of human PLK1 polo-box domain binding; Plk1 PBD binding of FITC phosphopeptide, fluorescence polarization; P53350; Potency, µM, inactives show max response, negative = inhibition, most hits filed as inhibitors; hit rate 2.8% among 360,000; further: series mostly up to about 57 µM; nearly all actives have a fitted effect of over 65% in size
VDR inhibitor – inhibitors of human vitamin D receptor; VDR-SRC2-3 peptide fluorescence polarization, 2 h; P11473; hit rate 0.93% among 400,000; Potency, µM, for the others: max response, negative = inhibition, usual class: inhibitors
Target sequence (P11473 whole entry, looked up): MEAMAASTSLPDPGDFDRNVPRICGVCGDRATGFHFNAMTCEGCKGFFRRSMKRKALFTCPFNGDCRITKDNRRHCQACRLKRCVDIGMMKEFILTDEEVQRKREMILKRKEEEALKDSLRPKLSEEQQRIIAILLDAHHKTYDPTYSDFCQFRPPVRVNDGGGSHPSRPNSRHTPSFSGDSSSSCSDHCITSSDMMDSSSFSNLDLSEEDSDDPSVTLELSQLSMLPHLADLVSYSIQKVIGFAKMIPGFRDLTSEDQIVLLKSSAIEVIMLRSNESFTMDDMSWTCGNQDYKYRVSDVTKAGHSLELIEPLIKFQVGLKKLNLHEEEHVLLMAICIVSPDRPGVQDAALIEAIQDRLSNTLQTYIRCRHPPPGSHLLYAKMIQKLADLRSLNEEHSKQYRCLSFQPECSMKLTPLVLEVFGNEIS
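Fluorescence polarization assay measuring small-molecule disruption of VDR binding to the coregulator peptide SRC2-3. Compounds were pin-transferred (23 nl) into the reagent mix and incubated 2 h at room temperature before reading.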
Tau fibril ThT – blocks human tau fibril formation measured by thioflavin T; hit rate 2.1% among 270,000; Potency, µM (doses to about 57.4 µM), inactives show at the highest dose activity, negative = inhibition, usual class: inhibitors; recombinant tau K18 P301L, heparin-induced fibrillization, ThT fluorescence; further: nearly all actives have a fitted effect of over 55% in size
Target sequence (P10636 561-689 P618L limits assumed): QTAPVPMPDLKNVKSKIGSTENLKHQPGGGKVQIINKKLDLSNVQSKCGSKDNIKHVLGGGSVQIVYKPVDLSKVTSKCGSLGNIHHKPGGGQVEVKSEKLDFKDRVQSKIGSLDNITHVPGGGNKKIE
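K18 P301L tau (15 uM + 0.24 uM Alexa 594-tagged), heparin 20 uM, NaOAc pH 7, 6 h 37 C; ThT 30 uM, 1 h RT, ex 450/em 510 nm.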
Tau fluor cs – counter-screen for tau fibril formation inhibitors. tau K18 P301L (four-repeat tau fragment) Alexa594 fluorescence, heparin fibrillization. hit rate 0.93% among 280,000. Potency, µM (doses to about 57.7 µM), inactives show at the top dose activity change, negative = decrease; further: nearly all actives have a fitted effect of over 55% in size
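Human K18 P301L tau (15 uM unlabeled plus 0.24 uM Alexa 594-labeled, final) in 100 mM sodium acetate pH 7 was mixed with compound and 20 uM heparin and incubated 6 hr at 37 C.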
Tau fibril FP – tau fibrillization inhibition (FP) | P10636 | K18 P301L tau heparin fibrillization, Alexa594 FP, 6 h | Potency, µM (titrated, usually from 57.7 µM), without a hit: at the top dose activity, negative = inhibition, usual class: inhibitors | hit rate 0.39% among 280,000; further: nearly all actives have a fitted effect of over 55% in size
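Human K18 P301L fragment (15 uM unlabeled plus 0.24 uM Alexa 594-labeled) in 100 mM sodium acetate pH 7 with compound, aggregation induced by 20 uM heparin for 6 hr at 37 C. ThT (30 uM) added for 1 hr, then Alexa 594 FP read.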
Active calls of the source: *; ? = inconclusive; nt = no result shown; [ ] = another dose, or the depositor's remark. Sampled rows, rich in hits. Any-hit rate of the full collection: about 6%. The call rests on the fitted dose curve; in most records, active means well fitted curve in the direction sought with a large enough effect; inconclusive means small, poorly fitted or top-dose-only effect, or another doubt; inactive means no such curve, though single readings can be large; an effect the other way counts as inactive or inconclusive. Unless noted, on the % scale 0 is the no-effect control and ±100 the full control effect; potency means the concentration at half of the fitted maximal effect.

SMILES | Sfp inh | PLK1 PBD inh | VDR inhibitor | Tau fibril ThT | Tau fluor cs | Tau fibril FP
CCn1ncc(Br)c1C(=O)Nc1ccccc1OC | 8% | 21µM* | -12% | -8% | -12% | 3%
Cc1ccsc1/C=C(\C#N)C(=O)NCc1ccco1 | 8% | 0% | -8% | -5% | 3% | 7%
COc1cccc(-c2cc(C(=O)Nc3c(C)nn(Cc4ccccc4Cl)c3C)no2)c1 | nt | nt | -9% | -7% | -9% | 3%
CCCCCc1ccc(OCCCC[n+]2ccc(C)cc2)c(CCCCC)c1 | 50µM* | -12% | 0% | ? | -15% | -2%
CN(C)C(=O)NC(NC(=S)Nc1ccccc1)C(Cl)(Cl)Cl (stereo not given) | 56µM* | 12µM* | ? | -13% | -12% | ?
CC(=O)NCc1ccc(S(=O)(=O)NC(C(=O)O)C(C)C)cc1 (stereo not given) | 5% | 4% | 6% | 25µM* | -10% | ?
CCN(CC)CCNC(=O)C(=O)Nc1c2c(nn1-c1ccc(F)cc1)CSC2 | nt | nt | 9% | 3% | 1% | -11%
COc1ccc(CCN(C)Cc2c(O)ccc3ccccc23)cc1OC | 7% | 21µM* | ? | nt | nt | nt
Cc1nc2ccc(NC3=NCCCCC3)cc2s1 | ? | 30µM* | ? | -6% | 4% | -2%
COc1ccccc1CNC(=S)Nc1ccc(S(N)(=O)=O)cc1 | ? | 21µM* | 4% | nt | nt | nt
CC(C)CSC1=NSC2=NC(=O)/C(=C\c3ccccc3)C(=N)N12 | 33% | 27µM* | -18% | ? | -18% | -1%
COC(=O)N(C)C[C@@H]1OCc2cn(nn2)CCCC(=O)N([C@@H](C)CO)C[C@H]1C | nt | -9% | nt | nt | nt | nt
COc1ccc(-c2[nH]c(-c3cccc(OC)c3)nc2SCC(=O)Nc2ccc3c(c2)OCO3)cc1 | nt | nt | 17% | ? | 6.3µM*[quencher] | 7%
CC(C)(C)N1NC2(CCCCC2)NC1=S | 22µM* | ? | 2% | -7% | -5% | -6%
Cn1c(=O)[nH]c(=O)c2c1nc(SCC(O)CCl)n2Cc1ccccc1 (stereo not given) | 40µM* | 0% | -8% | nt | nt | nt
COc1ccccc1CNC(=O)CN1C(=O)CSc2ccc(S(=O)(=O)N(C)C)cc21 | nt | nt | 11% | 3% | -3% | -7%
CC(Oc1ccccc1)C(=O)N1CCC2(CC1)Oc1ccc(F)cc1C(=O)C21CC(c2ccccc2)=NO1 (stereo not given) | nt | 21µM* | ? | nt | nt | nt
Cc1occc1C(=O)N/N=C/c1ccccn1 | 63µM* | -1% | 15% | -11% | -5% | -9%
C=CCC(NCc1ccccc1)c1ccc(Cl)cc1 (stereo not given) | 1% | -2% | 6% | 2% | -6% | -11%
C=CCn1c(=O)c2c(nc3n2CCCN3CCc2ccc(OC)c(OC)c2)n(C)c1=O | 15% | -13% | -11% | nt | nt | nt
C=CCOC(=O)Nc1c(C(=O)OC)[nH]c2ccccc12 | -9% | -6% | 6% | -16% | -22% | 8%
Cc1cccc(C)c1NC(=O)CSc1nc(-c2cccs2)cc(C(F)(F)F)n1 | nt | nt | 5% | 6% | -5% | ?
O=C(CSc1nccn1Cc1ccc(F)cc1)Nc1nc2ccccc2s1 | nt | nt | 4% | -6% | ? | -8%
COc1ccc(-n2nnnc2S(=O)(=O)CC(=O)N2CCCCC2)cc1 | -13% | 12µM* | ? | ? | -4% | -11%
CN1CC=C2C(C#N)=C(N)C(C#N)(C#N)C(c3ccsc3)C2C1 (stereo not given) | 2% | ? | -5% | 16µM* | -18% | ?
SMILES | Sfp inh | PLK1 PBD inh | VDR inhibitor | Tau fibril ThT | Tau fluor cs | Tau fibril FP
COc1ccc(/C(O)=C2/C(=O)C(=O)N(Cc3ccco3)C2c2cccs2)cc1 (stereo not given) | 10µM* | -13% | 1% | ? | -14% | ?
COc1ccccc1OCC(=O)Sc1ccc(C)cc1 | -6% | 3µM* | ? | ? | 10% | 5%
O=C(Nc1ccc2c(c1)OCO2)c1ccc(Cl)cc1Cl | 21% | -2% | -4% | nt | nt | nt
COC(=O)[C@@H]1C[C@H]1[C@@H](NS(=O)(=O)c1ccc(-c2ccccc2)cc1)c1ccccc1 | 17% | nt | nt | -5% | -24% | 1%
O=Cc1ccc(-c2cccs2)s1 | nt | -20% | -19% | nt | nt | nt
CN(C)CC[C@@](O)(c1ccccc1)c1ccccc1Cl | 4% | nt | 2% | nt | nt | nt
Cc1ccc(NS(=O)(=O)c2ccc(NC(=O)c3ccc(-c4ccccc4)cc3)cc2)c(C)c1 | nt | 24µM* | -16% | nt | nt | nt
CCN(C(=O)CSc1nc2cc(S(=O)(=O)N(CC)CC)ccc2o1)C1CCS(=O)(=O)C1 (stereo not given) | 18µM* | 21µM* | ? | nt | nt | nt
Cc1ccc(C(=O)COC(=O)c2ccc3c(c2)C(=O)N(c2cccc4ncccc24)C3=O)cc1 | 79µM* | -2% | 19% | ? | -20% | -14%
Cc1ccc(/C=N/NC(=O)C(C)Oc2cccc3ccccc23)o1 (stereo not given) | 56µM* | -19% | -16% | nt | nt | nt
CC(=O)Oc1cc2oc(=O)c3c(c2cc1Cl)CCC3 | -8% | 6µM* | -16% | 14µM* | ? | 18µM*
CCOCCc1nn2c(=O)cc(COC(=O)c3ccccc3NC(=O)CC(C)C)nc2s1 | nt | nt | 8% | 4% | -2% | 1%
Cc1cc(Sc2ncnc(N)c2[N+](=O)[O-])ncn1 | 50µM* | ? | ? | ? | ? | -2%
CCOC(=O)c1ccc(N2CCN(c3cc(C)ccc3C)CC2)c(NC(=O)Nc2ccc(Cl)cc2)c1 | nt | nt | 11% | 3% | -25% | -10%
CC(OC(=O)/C(C#N)=C/c1ccco1)C(=O)N(C)c1ccccc1 (stereo not given) | nt | -1% | 0% | nt | nt | nt
CC1=NN(c2ccccc2)C(=O)/C1=C/c1ccc(-c2ccc(C)c(C(=O)O)c2)o1 | nt | 4.7µM* | ? | nt | nt | nt
CN(C)c1ccc(C(=O)c2ccc(O)cc2O)cc1 | -1% | -7% | -10% | ? | -24% | 13%
CC1(C)CC(=O)C2=C(C1)Nc1[nH]c(=S)[nH]c(=O)c1C2c1ccccc1 (stereo not given) | 28µM* | ? | -21% | -16% | -2% | -3%
CCOc1ccc(/C(CCC(=O)O)=N/NC(=S)NC(C)C)cc1 | 35µM* | ? | -6% | -10% | -2% | -4%
CC1=C(CC(=O)c2ccc(Cl)cc2)C(=O)c2ccccc2C1=O | 45µM* | ? | -14% | ? | ? | ?
O=C(NC1CC1)c1cc2cc3ccccc3nc2s1 | -1% | -10% | 2% | nt | nt | nt
CC(C)/C(=N\NS(=O)(=O)c1ccc(Br)cc1)c1cccs1 | 18% | 24µM* | -11% | -15% | -23% | 2%
CNc1cncc(-c2ccc(F)cc2F)n1 | nt | 4% | nt | nt | nt | nt
CC1=NN(c2ccc(C)cc2)C(=O)/C1=C/c1ccc(-c2cc([N+](=O)[O-])ccc2O)o1 | -18% | ? | -6% | nt | nt | nt
CCc1nnc(NS(=O)(=O)c2ccc(NC(=S)NC(=O)/C=C/c3ccc(OC)cc3)cc2)s1 | 79µM* | 27µM* | 1% | -1% | -6% | 5%
C=CCn1c(N/N=C/c2ccc(O)cc2)nc2ccccc2c1=O | 1% | -5% | 0% | -17% | 16µM*[quencher] | ?
